Drawing on PubChem BioAssay (NCI), this text covers growth for eight compounds.

The structures appear in SMILES notation. This is part of a sample that, as a whole, favours compounds with a hit. Of some 83,000 tested, about 20% had one in any assay.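 Cell lines were cultured in 96-well plates, exposed to a single compound concentration, and assessed for percent growth 48 hours later.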 Unmarked numbers belong to inactive results. The source made the active and inactive calls. Rule for the calls: active = growth percent below 10; inactive = the rest.

Common to all, as to experiment: NCI-60 one-dose screen, 48 h (100 = growth as untreated, 0 = no growth, -100 = all killed)
Common to all, as to details: 10 µM unless noted

Test [1] relates to SR leukemia.
The test system of test [2] is RPMI-8226 leukemia.
The subject of test [3] is OVCAR-8 ovarian.
The subject of test [4] is OVCAR-5 ovarian.
Test [5] relates to OVCAR-4 ovarian.
In test [6] the test system is SK-OV-3 ovarian.
Test [7] concerns IGROV1 ovarian.
For test [8], the system named is OVCAR-3 ovarian.
The subject of test [9] is HS 578T breast.
Test [10] relates to NCI/ADR-RES ovarian.
Test [11] concerns T-47D breast.
In test [12] the test system is BT-549 breast.
Test [13] concerns MDA-MB-435 melanoma.
Test [14] relates to SW-620 colon.
Test [15] relates to MCF7 breast.
The test system of test [16] is HCT-116 colon.
Test [17] relates to HCC-2998 colon.
Test [18] concerns KM12 colon.

Regarding `COc1ccc(-c2nc(/C=N/Nc3cc(C)nc4ccc(Cl)cc34)c(C)o2)cc1`, the growth in test [1] was -5.37% (active); in [2], -50.8% (active); in test [3], -82% (active); in test [4] it was -93.3% (active); in [5], -95.3% (active); in test [6] it was 92.5%. The growth in [7] was -78.8% (active); in test [8], -96.9% (active); in test [9] it was -29.3% (active); in [10], -74.7% (active); in test [11] it was -38% (active); in test [12], -34.9% (active). Moreover, the growth in test [13] is -97.1% (active); in [14] it was -88.6% (active); in test [15] it was -80.2% (active); in test [16] it was -86% (active); in test [17], -48.3% (active); in test [18], -87% (active).
On to `CN1C(=O)N(C)C2C1NN=c1s/c(=C\C=C\c3ccccc3)c(=O)n12` (centres undefined), for which the growth in [1] was 24.3%; in test [2], 84.9%; in test [3], 79.7%; in test [4], 85.9%; in test [5], 81.9%; in test [6] it was 65.7%. The growth in test [7] was 50.7%; in test [8] it was 12%; in test [9] it was 59.6%; in test [10], 36.4%; in [11], 53.1%; in test [12], 55.2%. The growth in [13] was 4.66% (active); in test [14], 40%; in test [15] it was -94.6% (active); in test [16], 31.8%; in test [17] it was 63.1%; in [18] it was 23.2%.
Take `COc1cc([N+](=O)[O-])c2ncccc2c1O`: the growth is 107% in test [1]; 75.6% in test [2]; 78.5% in [3]; 76.4% in test [4]; 104% in test [5]; 37% in test [6]. For the same compound, the growth in test [7] was 51.8%; in test [8], 83.1%; in [9] it was -3.86% (active); in [10], 91.1%; in test [11], 94.8%; in test [12] it was 86.9%. The growth is 51.8% in [13]; 58.6% in [14]; 49% in test [15]; 76.7% in [16]; 26.2% in [17]; -2.23% (active) in test [18].
On to `NC1N=C(SCC(=O)N2CCN(c3cc4c(cc3F)c(=O)c(C(=O)O)cn4C3CC3)CC2)NC(=O)/C1=C/c1ccc(Cl)cc1` (centres undefined), for which the growth in test [1] is 110%; in test [2] it was 101%; in test [3], 102%; in [4] it was 104%; in [5], 99.5%; in test [6] it was 114%. Further, the growth in [7] was 104%; in [8], 109%; in test [9], 106%; in [10] it was 105%; in test [11], 97.9%; in [12] it was 122%. Also, the growth is 105% in test [13]; 104% in test [14]; 105% in [15]; 101% in test [16]; 109% in test [17]; 107% in test [18].
In the case of `Nc1cccc(-c2nc3sccn3c2-c2ccnc(NCCCNS(=O)(=O)c3cccc4ccccc34)n2)c1`, the growth was 38.7% in test [1]; 8.33% (active) in [2]; 23.5% in test [3]; 92.1% in test [4]; 24.6% in test [5]; 63.1% in test [6]. In addition, the growth in [7] was 36.7%; in [8] it was 37.6%; in [9] it was 44.7%; in test [10], 38.3%; in test [11], -2.4% (active); in test [12] it was 7.66% (active). The growth was 23.2% in test [13]; 68.2% in test [14]; 25.2% in test [15]; 36.1% in [16]; 60.7% in test [17]; 23.6% in test [18].
As for `CCN(CC)c1ccc(CNc2ccnc3ccccc23)cc1`, the growth is 9.72% (active) in [1]; 25.2% in test [2]; 47.4% in test [3]; 81.7% in test [4]; 17.1% in test [5]; 61.4% in test [6]. In addition, the growth was 78.2% in test [7]; 52.5% in test [8]; 90.1% in test [9]; 40% in test [10]; 29% in [11]; 45.4% in [12]. Further, the growth is 48.2% in test [13]; 70.8% in [14]; 33.3% in test [15]; 30.3% in test [16]; 36.9% in test [17]; 73.6% in test [18].
Turning to `CCO/C=N/C1=C(C#N)C(c2ccc(Cl)cc2)c2c(c3ccc(C)cc3[nH]c2=O)O1` (centres undefined), the growth was 86.7% in test [1]; 30.2% in test [2]; 89.7% in [3]; 83.1% in test [4]; 85% in test [5]; 85.7% in test [6]. Also, the growth was 68.4% in test [7]; 103% in [8]; 48.8% in [9]; 96.1% in [10]; 78.4% in test [11]; 86.7% in test [12]. Besides, the growth is 90.7% in [13]; 84.6% in [14]; 78.7% in test [15]; 82.4% in test [16]; 99.5% in [17]; 97.1% in [18].
On to `O=C1CCCCC1(c1ccccc1)c1ccccc1`, for which the growth in test [1] was 106%; in test [2] it was 111%; in test [3] it was 110%; in [4] it was 97.4%; in test [5], 71.8%; in [6], 101%. Also, the growth was 101% in test [7]; 106% in test [8]; 99.7% in test [9]; 96.1% in [10]; 95% in test [11]; 114% in test [12]. In addition, the growth in test [13] is 101%; in [14] it was 101%; in [15], 105%; in [16], 98.4%; in test [17], 92.2%; in test [18] it was 100%.
